Source: PubChem BioAssay (NCATS)
Inconclusive results are not listed. A call without a number means that no potency is given here. Active and inactive are the calls of the source. Calls come from the whole dose curve; as a rule, active = well fitted inhibition curve with a large enough effect; inconclusive = small, poorly fitted or top-dose-only effect; inactive = no such curve, though single readings can be large or run the other way.

Each compound was assayed against Rap guanine nucleotide exchange factor 3 (Homo sapiens) (UniProt O95398) (assay: Confirmatory qHTS for antagonist of cAMP-regulated guanine nucleotide exchange factor 3 (EPAC1) (AID 1645880; note: nearly all actives have a fitted effect of over 55% in size)). Settings: EPAC1 Rap1B-BODIPY-GDP exchange, fluorescence; activity, negative = inhibition: at 115 µM (top of the series).
In short: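 Released BODIPY-GDP fluoresces less than Rap1-bound BODIPY-GDP; the signal is followed at 480/540 nm at 5-min intervals over 30 min, after 5 min at room temperature. Reactions contain 100 nM EPAC1, 250 nM RAP1B-BODIPY-GDP and 50 uM GDP; results are normalized to ATA and DMSO.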
Potency is the fitted concentration of half-maximal effect.

Sequence of Rap guanine nucleotide exchange factor 3 (Homo sapiens) (O95398 whole entry, looked up): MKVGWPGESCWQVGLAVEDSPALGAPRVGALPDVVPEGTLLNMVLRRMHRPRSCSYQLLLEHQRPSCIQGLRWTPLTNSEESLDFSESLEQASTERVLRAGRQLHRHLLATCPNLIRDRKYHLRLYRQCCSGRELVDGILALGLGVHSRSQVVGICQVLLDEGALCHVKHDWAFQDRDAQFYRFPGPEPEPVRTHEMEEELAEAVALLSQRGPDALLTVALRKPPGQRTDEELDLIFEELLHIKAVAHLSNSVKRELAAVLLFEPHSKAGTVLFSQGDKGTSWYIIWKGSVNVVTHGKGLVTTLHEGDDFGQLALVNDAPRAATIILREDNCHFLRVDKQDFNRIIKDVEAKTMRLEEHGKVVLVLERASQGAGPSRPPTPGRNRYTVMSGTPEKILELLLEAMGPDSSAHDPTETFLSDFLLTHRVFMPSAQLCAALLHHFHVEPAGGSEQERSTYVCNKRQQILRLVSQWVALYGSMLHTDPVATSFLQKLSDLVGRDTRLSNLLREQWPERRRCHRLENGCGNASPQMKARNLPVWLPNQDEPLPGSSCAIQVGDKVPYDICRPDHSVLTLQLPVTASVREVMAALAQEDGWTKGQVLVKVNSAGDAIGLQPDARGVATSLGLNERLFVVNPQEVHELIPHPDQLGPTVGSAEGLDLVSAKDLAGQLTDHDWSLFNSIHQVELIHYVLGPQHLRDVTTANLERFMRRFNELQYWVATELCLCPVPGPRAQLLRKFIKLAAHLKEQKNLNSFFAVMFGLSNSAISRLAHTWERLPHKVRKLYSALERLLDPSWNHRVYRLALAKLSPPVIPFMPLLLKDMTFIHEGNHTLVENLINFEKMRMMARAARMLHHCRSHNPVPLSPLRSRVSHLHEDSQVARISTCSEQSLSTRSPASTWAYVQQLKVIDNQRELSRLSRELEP

Structure (SMILES)	Potency
CC(=O)N1N=C2c3ccccc3CCC2C1c1cccs1 (stereo not given)	inactive
COc1ccc(NS(=O)(=O)c2ccc(S(=O)(=O)N3CCCC3)cc2)cc1	inactive
c1ccc(CNc2c(-c3cccc(SC4CCCCC4)c3)nc3ccccn23)cc1	inactive
Cc1ccc(C2N(c3ccc(Cl)cc3)C(=O)N3CCCN23)cc1 (stereo not given)	inactive
CC1CN(c2nc(-c3ccccc3)nc3ccccc23)CC(C)O1 (stereo not given)	inactive
COC(=O)c1ccc2nc(-c3ccc(F)cc3)c(CC3CCCCC3)n2c1	inactive
COCCN(CCOC)Cc1cc(=O)oc2cc(C)cc(C)c12	inactive
COC(=O)c1ccc2nc(-c3ccc(OC)c(OC)c3)c(CC3CCCCC3)n2c1	inactive
Cc1ccc(C2(c3noc(CN(C)Cc4ccccn4)n3)CCCC2)cc1	inactive
COc1ccccc1C1CC(=O)Oc2cc(C)c(Cl)c(C)c21 (stereo not given)	inactive
O=C(Cc1c(F)cccc1Cl)Nc1ccc(S(=O)(=O)Nc2nccs2)cc1	inactive
O=c1ccc(NS(=O)(=O)c2ccc(Cl)cc2)cn1Cc1ccc(Cl)c(Cl)c1	75.7 µM (active)
O=C1[C@H]2CCC=C[C@H]2[C@H](c2ccccc2Br)N1Cc1ccccc1	inactive
O=C(O)CCCN1C(=O)/C(=C/c2cn(-c3ccccc3)nc2-c2cccs2)SC1=S	inactive
COC(=O)c1ccc2nc(-c3cccc(Br)c3)c(Cc3ccsc3)n2c1	inactive
COc1ccc(S(=O)(=O)Nc2ncccc2C)c2ccccc12	inactive
Cc1ccc(-c2nn3cnnc3c3ccccc23)cc1C	inactive
COc1ccc(-c2noc(CN(C(=O)c3c(-c4ccccc4Cl)noc3C)C(C)C)n2)cc1	inactive
CC1CN(c2nc3ccccc3cc2-c2ccccc2)CC(C)O1 (stereo not given)	inactive
Cc1ccc(C2N(c3cccc(Cl)c3)C(=O)N3CCCN23)cc1 (stereo not given)	inactive

Structure (SMILES)	Potency
COc1ccc(N2C(=O)CSC2c2ccccc2F)c(OC)c1 (stereo not given)	inactive
COc1ccc(-c2ccc(CCC(=O)O)n2-c2ccc(Cl)cc2C)cc1	inactive
O=C(COc1ccc(Br)cc1Cl)c1ccc[nH]1	inactive
COc1ccc2cc(S(=O)(=O)N3CCCC3)ccc2c1	inactive
CC(C)c1nc2cc(Cl)ccc2n(Cc2ccccc2)c1=O	inactive
Cc1ccc(C23CC4CC(CC(C(=O)N(C)C)(C4)C2)C3)cc1	inactive
COC(=O)c1ccccc1C(=O)c1c(C)cc(C)cc1C	inactive
O=C(/C=C/c1cccc(Cl)c1Cl)OCC(=O)N1CCOCC1	inactive
COC(=O)c1cccc(F)c1C(=O)c1cccc2ccccc12	inactive
CCCNC(=O)c1ccc(N2CCC3(CC2)CC(c2ccccc2)=NO3)c(NC(=O)c2ccccc2)c1	inactive
COc1ccc(-n2cc(-c3ccccc3)c3c(N4CCOCC4)ncnc32)cc1	inactive
Cc1ccc(C2(c3noc(CN(C)CC4CCCCO4)n3)CCCC2)cc1 (stereo not given)	inactive
CCN(Cc1cc(=O)oc2cc(C)ccc12)c1ccccc1	inactive
Cc1ccc(CN(Cc2ccco2)C(=O)c2ccco2)cc1	inactive
O=C1CSC(=Nc2ccccc2)N1Cc1ccccc1	inactive
COc1ccc(C2CC(=O)Oc3cc(C)c(Cl)cc32)cc1 (stereo not given)	inactive
COc1ccc(C(=O)N(Cc2ccccc2)c2cccc(C)c2)cc1	inactive
COC(=O)c1ccc2nc(-c3ccc(Cl)cc3)c(Cc3cccc(F)c3)n2c1	inactive
COC(=O)c1ccc2nc(C3CCCCC3)c(Cc3ccccc3)n2c1	inactive
Cc1cc(C)c(C(=O)c2ccccc2)c(C)c1	inactive
